# Screening results from PubChem.
# CHOP inhibitor – CHOP inhibition in unfolded protein response. CHO-K1 CHOP-promoter luciferase, tunicamycin-induced, 15-18 h. inhibition, % at 10 µM. 3.8% of 220,000 active. AID 2732;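 active = compounds that reduced the stress-induced luciferase reporter signal by more than about 70% of percent inhibition, limit read from the data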;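 note: 0% = tunicamycin plus vehicle and 100% = wells without tunicamycin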
# RAM inhibit – blocks the yeast RAM network | S. cerevisiae dse1pr::URA3 reporter, 5-FOA growth OD615, 2 d; analog-sensitive cbk1-as2 kinase mutant strain | inhibition, % at 50 µM | 1.8% of 190,000 active;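 active = inhibition above a set limit, 3 SD over mean compound inhibition, cut at about 8.4% in these data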;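 note: 0% = DMSO-only wells with no growth and 100% = 10 µM 1-NA-PP1 full growth; inhibition rescues growth on 5-FOA so higher OD means more RAM inhibition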
# L major viab – reduces viability of Leishmania major promastigotes. resazurin fluorescence viability. inhibition, % at 10 µM. 9% of 200,000 active; in the data active = inhibition above about 50%;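 note: promastigotes grown with compound for 44 hours at 28 °C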
# WT yeast gro inh – growth inhibition of WT yeast, mitochondrial fusion screen. mitochondrial fusion phenotypic screen, WT strain. 2.1% of 190,000 active. AID 1362. inhibition, % at 10 µM; in the data active = inhibition above about 58%; tested in S. cerevisiae
# An asterisk follows results filed as active; x = not tested or not shown. This is a sample that favours compounds with a hit; in the whole collection about 13% have one here.
SMILES,CHOP inhibitor,RAM inhibit,L major viab,WT yeast gro inh
COC(=O)Cn1c(=NC(=O)c2ccc(OC)c(OC)c2)sc2cc(OC)ccc21,-14,6,48,-8
CN(C)c1cccc2c1c(NC(=O)c1ccc(Cl)cc1)nn2C,14,x,x,x
CCc1ccccc1NC(=S)NC1CC2CCCC(C1)N2Cc1cccs1 (stereo not given),-24,0,79*,14
COC(=O)c1sc2ccccc2c1NC(=O)c1ccc(S(=O)(=O)N2CCCC(C)C2)cc1 (stereo not given),20,3,8,-1
CC1=C(C(=O)OC2CCCCC2)C(c2cccs2)n2c(nc3ccccc32)N1 (stereo not given),84*,2,24,22
CC1CN(c2nc3ccccc3cc2-c2ccccc2)CC(C)O1 (stereo not given),11,1,38,78*
COc1ccc(C(=O)NNC(=O)C(NC(=O)c2ccccc2NC(=O)c2ccco2)C(C)C)cc1 (stereo not given),30,0,67*,8
C=CCc1ccccc1OCC(O)CN(C(C)C)C(C)C (stereo not given),11,0,100*,-12
C=CCNC(=O)c1ccc(C2SCC(=O)N2Cc2ccccc2)cc1 (stereo not given),4,1,-4,-15
Cc1ccccc1-n1nc(C)c2c(C(=O)NN)cc(-c3ccncc3)nc21,-7,0,6,-12
CCOc1ccc(NC(=S)N(CCCN2CCCC2)Cc2cccn2Cc2ccc(Cl)cc2)cc1,23,5,100*,71*
COc1ccc(CCNC(=O)c2cc(C(=O)c3cc(C)ccc3O)cn(CCc3ccc(OC)cc3)c2=O)cc1,-36,5,96*,-7
CC1CCCCN1C(=O)C1CCCCN1S(=O)(=O)c1cccc([N+](=O)[O-])c1 (stereo not given),6,x,x,x
O=C(CSc1nnc(Nc2ccccc2F)s1)Nc1cccc(S(=O)(=O)N2CCCCC2)c1,12,10*,49,1
Cc1ccn2c(Nc3ccccc3C)c(-c3cccnc3)nc2c1,15,0,21,20
CCn1cc(Cl)c(C(=O)N2N=C3/C(=C/c4cccs4)CCCC3C2c2cccs2)n1 (stereo not given),83*,10*,18,37
CC12CCC(c3c(C(=O)Nc4nccs4)nn(-c4ccccc4)c31)C2(C)C (stereo not given),64,2,100*,76*
CCOCCCNC(=O)c1ccc(NC(C)=O)cc1,-25,0,-6,x
O=C(Nc1ccc(Cl)cc1)Nc1cc(S(=O)(=O)N2CCOCC2)ccc1N1CCCC1,15,9.3*,-5,0
COc1ccc(OC)c(-n2c(=S)[nH]c3cc(C(=O)N4CCN(c5ccccc5)CC4)ccc3c2=O)c1,3,4,-4,-6
Cc1cccc(NC(=S)N(CCc2nc3cc(C)c(C)cc3[nH]2)Cc2cccnc2)c1,80*,1,-4,-8
Cc1c(C(=O)N2CCC(C)CC2)sc2ncnc(N(C)c3ccccc3)c12,27,0,13,88*
CC1CN(c2ccc(Cl)cc2[N+](=O)[O-])CCN1S(C)(=O)=O (stereo not given),32,2,1,2
O=C1c2ccccc2C(=O)N1CCCCN(C(=O)c1cc([N+](=O)[O-])ccc1Cl)c1ccc(Cl)cc1,-15,6,58*,66*
O=C(c1cc2cc([N+](=O)[O-])ccc2s1)N1CCOCC1,18,1,6,-35
SMILES,CHOP inhibitor,RAM inhibit,L major viab,WT yeast gro inh
Cc1ccccc1/C=C/c1nc2ccccc2c(=O)n1CCc1ccccc1,59,7,18,-9
Cc1nn(C(=O)c2cccc([N+](=O)[O-])c2)c(C)c1Sc1ccccc1,52,4,-1,25
O=C(CSc1nc2ccccc2c(=O)n1-c1ccccc1)NCc1ccco1,8,0,61*,6
CCCCCC(=O)N/N=C/c1ccc([N+](=O)[O-])o1,-39,-1,85*,1
CCOc1ccccc1/C=N/NC(=O)CNC(=O)c1cccs1,3,0,4,4
Cc1nc(CSc2ccccc2)cc(=O)[nH]1,-2,1,-8,11
Cc1ccc(CNCC(=O)Nc2ccc(C)cc2Br)cc1,3,1,-4,17
O=C(C(Cc1ccccc1)N1C(=O)c2ccccc2C1=O)N1c2ccccc2CCc2ccccc21 (stereo not given),9,6,57*,23
CCCN(CC(=O)Nc1ccc(C)cc1Br)CC(=O)Nc1ccc(F)c(F)c1F,72*,0,4,46
O=C(Nc1ccc(Cl)cc1)N1CCCN(Cc2ccc(F)cc2)C1,-17,-1,92*,x
O=C(COC(=O)c1cc[n+]([O-])cc1)Nc1ccc([N+](=O)[O-])cc1Cl,8,0,0,-16
